Here are results for 14 molecules from PubChem BioAssay (NCI).

Test systems include SK-MEL-2 melanoma; EKVX NSCLC; SN12C renal; UO-31 renal; TK-10 renal; ACHN renal; CAKI-1 renal; A498 renal; CCRF-CEM leukemia; MOLT-4 leukemia.
Assay in all cases: NCI-60 one-dose screen, 48 h (100 = growth as untreated, 0 = no growth, -100 = all killed)
Holding throughout (settings): 10 µM unless noted

The panel holds about 83,000 compounds, 20% with a hit somewhere; the sample as a whole holds those more often.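 The endpoint reported here, percent growth, reads 100 for growth as untreated, 0 for no net growth and -100 for all cells dead.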 A number with no mark means an inactive call. Active and inactive are the calls of the source. The calls were made as follows: active = growth percent below 10; inactive = the rest.

Consider `COc1cccc(/C=C/C(=O)c2cc3c(N)c(C(=O)Nc4cccc(Cl)c4C)sc3nc2C)c1`, for which the growth is -17.3% (active) in the assay with SK-MEL-2 melanoma; 39.8% with EKVX NSCLC; -22.7% (active) in the assay on SN12C renal; -43.4% (active) with UO-31 renal; -18% (active) in the assay with TK-10 renal; 6.8% (active) with ACHN renal. For the same molecule, the growth with CAKI-1 renal was -47.4% (active); in the assay on A498 renal, -13.2% (active); in the assay on CCRF-CEM leukemia, 7.19% (active).
On to `Cc1ccc(C)c(-n2c(-c3ccc(Br)cc3)csc2=NC(=O)c2ccccc2F)c1`, for which the growth in the assay with SK-MEL-2 melanoma is 101%; in the assay on EKVX NSCLC, 76.1%; in the assay with SN12C renal it was 85.8%; in the assay with UO-31 renal, 108%; in the assay with TK-10 renal it was 116%; in the assay on ACHN renal, 52.9%. Further, the growth with CAKI-1 renal is 76.1%; with A498 renal, 80.7%; in the assay with CCRF-CEM leukemia, 43.4%.
With `O=S(=O)(c1ccccc1)N1CCCN(c2nc(-c3ccccc3)nc3nc(-c4ccccc4)oc23)CC1`, the growth is 108% in the assay with SK-MEL-2 melanoma; 107% with EKVX NSCLC; 98.5% with SN12C renal; 85.3% in the assay with UO-31 renal; 114% in the assay with TK-10 renal; 104% in the assay on ACHN renal. In addition, the growth is 91.7% with CAKI-1 renal, 96.9% in the assay with A498 renal and 105% with CCRF-CEM leukemia.
As to `Cc1nn(-c2ccccc2)c(N2CCCCC2)c1/C=N/NC(=O)Cn1c(=O)sc2ccccc21`, the growth in the assay with SK-MEL-2 melanoma is 88.9%; in the assay on EKVX NSCLC it was 74.5%; in the assay with SN12C renal it was 85%; in the assay on UO-31 renal, 48.1%; in the assay on TK-10 renal, 88.5%; with ACHN renal, 66.8%. For the same molecule, the growth in the assay with CAKI-1 renal was 34.7%; in the assay with A498 renal it was 80.7%; with CCRF-CEM leukemia, 84.7%.
In the case of `COP(=O)(OC)c1nnn(-c2cccc([N+](=O)[O-])c2)c1C`, the growth was 106% in the assay on SK-MEL-2 melanoma; 106% in the assay with EKVX NSCLC; 104% with SN12C renal; 84.5% with UO-31 renal; 99% in the assay with TK-10 renal; 106% in the assay on ACHN renal. Also, the growth in the assay on CAKI-1 renal was 97.2%; in the assay with A498 renal it was 101%; in the assay with CCRF-CEM leukemia, 104%.
As to `CC[C@]12C=CCN3CC[C@@]4(c5ccc(OC)cc5N(C)[C@H]4[C@@](O)(C(=O)OC)[C@@H]1OC(=O)CCCN1CCOCC1)[C@@H]32`, the growth in the assay with SK-MEL-2 melanoma is 109%; with EKVX NSCLC, 111%; in the assay with SN12C renal it was 105%; in the assay on UO-31 renal it was 94.1%; in the assay on TK-10 renal, 99.8%; in the assay on ACHN renal it was 110%. The values for the growth in the assay on CAKI-1 renal, in the assay on A498 renal and in the assay on CCRF-CEM leukemia were 94.2%, 113% and 107%, respectively.
Consider `C#Cc1cccc(Oc2ccc(NC(=O)CCl)cc2)c1`, for which the growth was 61.8% [8.25 µM] in the assay with SK-MEL-2 melanoma; 82.3% [8.25 µM] in the assay with EKVX NSCLC; 37.6% [8.25 µM] with SN12C renal; 52.8% [8.25 µM] with UO-31 renal; 93% [8.25 µM] in the assay with TK-10 renal; 70.1% [8.25 µM] with ACHN renal. In addition, the growth with CAKI-1 renal is 36.9% [8.25 µM]; in the assay with A498 renal, 102% [8.25 µM]; in the assay with CCRF-CEM leukemia, 2.35% [8.25 µM] (active).
For `Cc1ccc(-c2csc(NC(=O)N3CCN(c4cc5c(cc4F)c(=O)c(C(=O)O)cn5C4CC4)CC3)n2)cc1`, the growth is -26.3% (active) in the assay on SK-MEL-2 melanoma; 20.4% in the assay on EKVX NSCLC; 15.5% in the assay with SN12C renal; 8.87% (active) with UO-31 renal; 26.1% in the assay with TK-10 renal; 5.91% (active) in the assay with ACHN renal. The growth in the assay on CAKI-1 renal is 22.2%; with A498 renal, 2.51% (active); in the assay on CCRF-CEM leukemia it was 12.9%.
As for `COC(=O)c1ccc2c(c1)c1c(C)c3ccncc3c(C)c1n2C`, the growth with SK-MEL-2 melanoma is 13.9%; in the assay on EKVX NSCLC, 34.3%; in the assay on SN12C renal, 36.1%; in the assay on UO-31 renal, 11.9%; with TK-10 renal, 32.7%; in the assay on ACHN renal, 14.8%. Besides, the growth in the assay with CAKI-1 renal was 13%; with A498 renal, -0.17% (active); with CCRF-CEM leukemia it was 30.4%; in the assay with MOLT-4 leukemia, 12.9%.
For the molecule `C[C@@H](CO)[C@@H]1CC[C@]2(C(=O)N3CCN(C)CC3)CC[C@]3(C)[C@H](CC[C@@H]4[C@@]5(C)CC[C@H](O)C(C)(C)[C@@H]5CC[C@]43C)[C@@H]12`, the growth in the assay on SK-MEL-2 melanoma was 90.1%; with EKVX NSCLC, 88.4%; in the assay on SN12C renal, 71.9%; in the assay with UO-31 renal, 64.7%; in the assay on TK-10 renal, 113%; in the assay with ACHN renal, 89.6%. In addition, the growth in the assay with CAKI-1 renal was 78.2%; with A498 renal it was 89%; in the assay with CCRF-CEM leukemia, -5.45% (active).
With `O=C(Cn1nnc2ccccc21)N/N=C/c1ccccc1F`, the growth with SK-MEL-2 melanoma is 102%; in the assay with EKVX NSCLC, 106%; with SN12C renal, 83.9%; in the assay on UO-31 renal, 87%; with TK-10 renal it was 107%; in the assay on ACHN renal, 106%. In addition, the figures for the growth with CAKI-1 renal, with A498 renal and in the assay on CCRF-CEM leukemia were 97.9%, 85.5% and 103%, respectively.
`CCOC(=O)C1=C(c2ccccc2)N=c2s/c(=C/c3ccc(Br)cc3)c(=O)n2C1c1ccc(O)cc1` (configuration not stated): the growth in the assay on SK-MEL-2 melanoma was 95.9%; in the assay on EKVX NSCLC, 76.8%; in the assay on SN12C renal, 85.2%; with UO-31 renal, 78.5%; with TK-10 renal, 91.7%; with ACHN renal, 104%. Besides, the growth with CAKI-1 renal is 62.2%; in the assay on A498 renal it was 73.2%; in the assay on CCRF-CEM leukemia, 83%.
For the molecule `O=C(CCCCCCN1CC(=O)N2[C@@H](c3ccc(Cl)cc3)c3[nH]c4ccccc4c3C[C@H]2C1=O)NO`, the growth with SK-MEL-2 melanoma is 80.7%; in the assay with EKVX NSCLC it was 85.6%; with SN12C renal, 65.7%; in the assay on UO-31 renal, 59.7%; in the assay with TK-10 renal, 110%; in the assay on ACHN renal it was 78.8%. Moreover, the growth in the assay with CAKI-1 renal was 60.9%; in the assay on A498 renal, 67.2%; with CCRF-CEM leukemia it was 18.7%.
With `CC[C@H](Nc1nc(N)nc(C)c1C#N)c1nc2cccc(NCCCCCC(=O)NO)c2c(=O)n1-c1ccccc1`, the growth was 76.1% with SK-MEL-2 melanoma; 75% in the assay on EKVX NSCLC; 46.3% in the assay on SN12C renal; 30.1% in the assay with UO-31 renal; 33.2% with TK-10 renal; 51.9% in the assay on ACHN renal. Besides, the figures for the growth in the assay with CAKI-1 renal, with A498 renal and in the assay with CCRF-CEM leukemia were 35.9%, -29.5% (active) and 43.3%, respectively.
